From PubChem BioAssay
In the library only some 2.8% were active in any assay of this set; here they are far more common.
IP6K1 inhibitor: Primary qHTS assay for small molecule inhibitors of Inositol hexaphosphate kinase 1 (IP6K1) | Inositol hexakisphosphate kinase 1 (Homo sapiens), Q92551 | IP6K1 kinase, ADP-Glo luminescence, 2 h; hits give low values | activity change, % (series mostly up to about 58 µM) | actives 0.81% (n = 140,000) | AID 1645851, 2021; in the data active = activity change below about -25%; note: % is set by controls: 0 for no effect and ±100 for the full control effect
Target sequence (Q92551 whole entry, looked up): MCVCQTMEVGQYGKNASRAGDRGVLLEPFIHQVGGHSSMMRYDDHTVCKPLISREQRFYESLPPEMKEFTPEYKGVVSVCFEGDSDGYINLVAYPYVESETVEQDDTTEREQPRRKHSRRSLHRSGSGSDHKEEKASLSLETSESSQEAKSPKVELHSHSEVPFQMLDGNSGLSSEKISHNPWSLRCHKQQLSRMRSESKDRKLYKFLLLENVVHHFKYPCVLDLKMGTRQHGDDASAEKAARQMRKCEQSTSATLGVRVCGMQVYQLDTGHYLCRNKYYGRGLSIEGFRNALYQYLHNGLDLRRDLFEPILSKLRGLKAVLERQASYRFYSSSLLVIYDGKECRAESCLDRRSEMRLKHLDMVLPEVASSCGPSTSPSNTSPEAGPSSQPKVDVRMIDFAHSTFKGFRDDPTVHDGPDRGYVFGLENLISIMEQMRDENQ
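ADP-Glo luminescence measures ADP made by human IP6K1 during a 2 h RT reaction with ATP/IP6 (mix at 1.3 mM/130 uM); top library doses 57.5 and 19.1 uM final.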
KDM5B inhibitor: Primary screen for KDM5B Histone Demethylases FDH-coupled qHTS | Potency, µM (top dose mostly 57.7 µM), actives largely listed as inhibitors | actives 2.6% (n = 220,000) | AID 1347165, 2019 | KDM5B demethylase, FDH-coupled NADH fluorescence (FDH is formaldehyde dehydrogenase) | Lysine-specific demethylase 5B (Homo sapiens), Q9UGL1; active = well fitted inhibition curve with a large enough effect; inconclusive = small, poorly fitted or top-dose-only effect; inactive = no such curve, though single readings can be large or run the other way; note: potency is the fitted concentration of half-maximal effect; 0% is about no effect; nearly all actives have a fitted effect of over 70% in size
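qHTS format, multiple compound concentrations. Buffer 50 mM HEPES pH 7.5/0.01% Tween-20; 200 nM KDM5BΔAP final; 10 min compound preincubation; substrate-mix levels 12.5 µM peptide, 25 µM α-KG, 0.25 mM NAD⁺; 30 min RT; ΔRFU.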
* marks the source's active call; other numbers are inactive results; i = inactive; u = inconclusive; x = no result shown.

SMILES	IP6K1 inhibitor	KDM5B inhibitor
Cc1cc(C)n2nc(C(=O)NCC3COc4ccccc4C3)cc2n1 (centres undefined)	15	22µM*
CCn1cc(CN2CCN(Cc3ccccc3)CC2)ccc1=O	4	u
CCn1ccnc1CN(C)c1nccc(-c2ccc(C)nc2C)n1	-10	22µM*
Cc1cnn(C(C)c2nc(-c3cccnn3)no2)c1 (centres undefined)	-12	i
OCC1(CCOc2ccccc2)CCN(c2nnnn2-c2ccccc2)CC1	0	i
Cc1cn2nc(C(=O)NCc3cc(F)cc(F)c3)cc2c(N(C)Cc2ccccc2)n1	-12	20µM*
Cc1nn(-c2ccccc2)c2c1C(C(C)C)N(C1CCN(C(=O)c3ccc(F)cc3)CC1)C2=O (centres undefined)	11	x
COc1ccc(-c2cc3c(cn2)CN(Cc2cccnc2)CCN3)cc1OC	-18	u
COc1ccc(-c2c(C(F)(F)F)oc3cc(OC(C)=O)ccc3c2=O)cc1OC	x	i
COc1ccc(-n2c(=O)c(C(=O)N3CCC(c4ccccc4)CC3)nc3cccnc32)cc1	13	x
Cc1ccccc1C(=O)n1nc(-c2cccnc2)nc1NCc1ccccc1	20	i
CCOc1nccnc1NC1CCN(C(=O)Cc2cccs2)CC1	-3	32µM*
O=C(NC1CC1)C1(CCO)CCN(c2ncccn2)C1 (centres undefined)	3	u
COC(=O)c1cccnc1-n1c(=O)c2cccnc2n(CC(=O)Nc2c(C)cc(C)cc2C)c1=O	18	i
CCOc1ccc(S(=O)(=O)Nc2ccc3c(c2)CCCN3S(=O)(=O)c2ccc(C)cc2)cc1	-8	i
Cc1ccc(S(=O)(=O)N2CCC(CCC(=O)NCCc3ccccc3)CC2)cc1	2	x
O=C(C1CCCCN1Cc1ccc(-c2cccs2)cc1)N1CCC(Cc2ccccc2)CC1 (centres undefined)	-12	x
COc1ccc(-c2ccc3c(c2)C(=O)N2CCN(C(=O)c4cccnc4)C[C@@H]2C(=O)N3)cc1	-7	u
Cc1cc(CN2CCC3(CC2)CN(c2ncccn2)CC3CO)n(C)n1 (centres undefined)	11	32µM*
COc1ccc2[nH]c(=O)c(CCC(=O)N(C)CCc3ccccc3)cc2c1	35	28µM*
CN(C)S(=O)(=O)N(CC(=O)N1CCN(c2ccccc2)CC1)c1ccc(F)cc1	x	i
COc1ccc(CCNC(=O)C2CCCN(Cc3cccc(-c4cccc(C)c4)c3)C2)cc1 (centres undefined)	-12	x
COCCNc1ncc(-c2cccc(C(C)=O)c2)c2c1OCC2	-8	i
C=CCNC(=O)N1CC[C@@H](CC(=O)O)[C@@H](CC2=NCCc3cc(OC)ccc32)C1	11	35µM*
O=C(O)C(c1c[nH]c2cc(Br)ccc12)N1CCN(c2ncc(Br)cn2)CC1 (centres undefined)	x	i
SMILES	IP6K1 inhibitor	KDM5B inhibitor
O=C(O)Cn1ccc2cc(OCCc3cccc(-c4ccc(F)cc4)c3)cnc21	-9	40µM*
CCc1nc2nccc(-c3ccc(OC)c(OC)c3)n2n1	-5	20µM*
O=C(c1ccc(N2CC3CC(C2)[C@H]2CCCC(=O)N2C3)nc1)N1CCC(Cc2ccccc2)CC1 (some centres undefined)	17	32µM*
CSc1ccc(/C=C2\Cc3ccccc3C2=O)cc1	x	i
COc1ccccc1-c1ccc2c(C(=O)NCc3ccc(F)cc3)nn(C)c2n1	5	x
O=C(c1cccc(Br)c1)N1CCCN(c2ccnc3ccnn23)CC1	-3	x
NC(=O)Cn1ccc2cc(OCC3CCN(C(=O)C4CC4)CC3)cnc21	-9	35µM*
CCOc1ccc(NC(=O)N2CCc3nc(-c4ccccc4)[nH]c3C2)cc1	8	x
O=C([C@@H]1CCCN1c1nccc(Nc2ccccc2Cl)n1)N1CCN(Cc2ccccc2)CC1	3	x
O=c1[nH]c(C2CCCN(Cc3cccc(-c4ccc(F)cc4F)c3)C2)nc2ccc(F)cc12 (centres undefined)	18	u
O=C1/C(=C/c2cccc(O)c2)C(c2ccccc2)Oc2ccccc21 (centres undefined)	x	i
Cc1oc(-c2ccccc2)nc1CSc1nc2ccncc2[nH]1	x	i
Cc1ccc(CNC(=O)Cn2ccn3nc4c(c3c2=O)CCCCC4)cc1	31	5.6µM*
Fc1ccccc1-c1cc2c(cn1)CN(Cc1cccnc1)CCN2	-16	32µM*
COCCNC(=O)c1ccc2c(c1)N(C)C(CC(=O)NCC(C)(C)C)CO2 (centres undefined)	6	28µM*
CC1(CNc2ccccc2)COc2ccc(C(=O)NCc3cccnc3)cc2N1 (centres undefined)	-12	i
O=C(Nc1ccccc1Cl)N1CCCC2(C1)Nc1cccnc1NC2=NC1CCCC1 (centres undefined)	1	28µM*
Cc1cccc(NC(=O)Nc2nnc(N3CCCC3)s2)c1	31	i
CC1(C(=O)Nc2ccccc2)CCc2cnc(N3CCOCC3)nc21 (centres undefined)	4	35µM*
COc1ccccc1-n1c(=O)c(C(=O)NCc2ccc(F)cc2)nc2cccnc21	4	x
O=C(NCc1ccccc1)c1nc2sccn2c1-c1ccc(C(F)(F)F)cc1	11	x
COc1cccc(NC(=O)Nc2cccc(-c3ccc(N4CCOCC4)nn3)c2)c1	-21	i
NC(=O)c1cccc(-c2ccc3c(n2)CN(Cc2nc4ccccc4s2)C(=O)CO3)c1	-3	u
CCc1noc(-c2cccn3c(CNC(=O)c4ccccc4Cl)nnc23)n1	1	28µM*
COc1ccc(OC)c([S+](=O)([O-])c2nnn3c2nc(NCCCOC(C)C)c2ccccc23)c1	-1	89µM*
SMILES	IP6K1 inhibitor	KDM5B inhibitor
N#CC(C(=O)/C=C/c1ccccc1)C(=O)Nc1ccccc1Cl (centres undefined)	x	i
CS(=O)(=O)c1cnc(NC2CCCC2)nc1C1CCCNC1 (centres undefined)	44	i
COCCNC(=O)c1ccc2c(c1)N(C)C(CC(=O)N1CCCOCC1)CO2 (centres undefined)	4	32µM*
O=C(NC1CCCCC1)C1CCCN1C(=O)c1cccc(-c2cccnc2)c1 (centres undefined)	-6	x
O=C(c1nc(-c2ccc(F)cc2)no1)N1CCN(c2ccc(Cl)c(Cl)c2)CC1	x	i
COc1ccc2[nH]c(=O)c(CCC(=O)NC(C)c3cn(C)nc3C)cc2c1 (centres undefined)	11	u
O=C(c1ccc(C(F)(F)F)cc1)N1CCC(C(=O)N2CCCC(c3nc4ncccc4[nH]3)C2)CC1 (centres undefined)	1	x
C=CCOc1cccc(-c2nc(C(=O)NCc3cccc(F)c3)cs2)c1	-12	u
O=Cc1c(-c2ccc(Cl)cc2)[nH]c2ccc(Br)cc12	x	i
Cc1ncsc1CCNC(=O)c1ccc2nc(-c3ccccc3)cn2c1	10	25µM*
O=C(O)Cn1ccc2cc(OCCc3cccc(-c4cccc(F)c4)c3)cnc21	-1	40µM*
O=C(NCCc1ccc(F)cc1)c1cc(-c2cccs2)c2cccn2n1	5	x
Cc1noc2c(-c3cccnc3NCc3cnccn3)cc(-c3ccccc3)nc12	10	32µM*
Fc1cccc(Nc2ncc(-c3cncnc3)c3c2OCC3)c1	-11	x
COCCn1cnnc1CCNC(=O)c1oc2cc(OC)ccc2c1C	11	28µM*
CCOc1ccccc1-c1nc(-c2nnn3c2COC(c2ccccc2Cl)C3)no1 (centres undefined)	2	28µM*
N#C/C(=C/c1ccccc1)S(=O)(=O)c1ccc(F)cc1	x	i
N#Cc1cccnc1N1CCN(Cc2ccc(F)c(F)c2)C(CCO)C1 (centres undefined)	30	13µM*
